Results on 32 compounds are retold here after PubChem BioAssay AID1345085 (National Center for Advancing Translational Sciences (NCATS), 2018).

Each structure is given as a SMILES string. Results filed as inconclusive are left out. Activity calls are given as the source filed them. Calls come from the whole dose curve; as a rule, active = well fitted cell-killing curve with a large enough effect; inconclusive = small, poorly fitted or top-dose-only effect, or effect the other way; inactive = no such curve, though single readings can be large or run the other way.
Potency is the fitted concentration of half-maximal effect.

The assay concerns JEG-3. In words: Confirmatory qHTS for gynecologic anti-cancer compounds from libraries of approved drugs and bioactive compounds. Note: nearly all actives have a fitted effect of over 55% in size. The note with it: gynecologic cancer cell panel viability, ATPlite luminescence, 48 h; series mostly up to 57.6 µM. The method in brief:
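Viability is measured as ATP-dependent luciferase light using ATPlite, read 15 min after reagent addition at room temperature. Compounds, in DMSO, span 57.5 uM down to 0.977 nM over 11 threefold steps for 48 h.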
`Nc1ccc(C(=O)Nc2cccc(-c3nc(N4CCOCC4)c4oc5ncccc5c4n3)c2)cn1`: the Potency was 5.44 µM (active).

As for `CCN1CCN(Cc2ccc(Nc3ncc(F)c(-c4cc(F)c5nc(C)n(C(C)C)c5c4)n3)nc2)CC1`, the Potency was 9.68 µM (active).

In the case of `CNc1nc(Nc2ccc(C(=O)N3CCOCC3)cc2OC)ncc1Cl`, the Potency entry is “inactive”.

For `Oc1cn2c(n1)Nc1ccc(Cl)c(Cl)c1C2`, the Potency entry was “inactive”.

For the compound `Cc1ccc(C(=O)Nc2ccc(CN3CCN(C)CC3)c(C(F)(F)F)c2)cc1C#Cc1cnc2cccnn12`, the Potency is 27.3 µM (active).

Take `CCN1C[C@H](C)n2c(c(O)c3c(=O)n(Cc4ccc(F)c(Cl)c4)nc(C(=O)NC)c32)C1=O`: the Potency result is “inactive”.

Regarding `CCCC(=O)O[C@]1(C(=O)CCl)[C@@H](C)C[C@H]2[C@@H]3CCC4=CC(=O)C=C[C@]4(C)[C@@]3(F)C(=O)C[C@@]21C`, the Potency is 10.9 µM (active).

Take `CN1CCN(Cc2ccc(NC(=O)Nc3ccc(Oc4cc(NC(=O)C5CC5)ncn4)cc3)cc2C(F)(F)F)CC1`: the Potency was 0.243 µM (active).

In the case of `O=c1cc(CN2CCOCC2)occ1OCCCCCSc1ccnc2cc(C(F)(F)F)ccc12`, the Potency was 8.63 µM (active).

As for `CCc1nc(C(N)=O)c(Nc2ccc(N3CCC(N4CCN(C)CC4)CC3)c(OC)c2)nc1NC1CCOCC1`, the Potency result was “inactive”.

In the case of `CCS(=O)(=O)c1cccc(-c2cc(C(=O)NC3CCN(C)CC3)c(C)c3[nH]c4ncc(C)cc4c23)c1`, the Potency was 2.67 µM (active).

With `CCCC(Nc1nc(-c2ccc(NC(=O)NCC)c(OC)c2)ncc1C)c1cccnc1` (configuration not stated), the Potency was 0.153 µM (active).

Turning to `NC(=O)Nc1cc(-c2cccc(F)c2)sc1C(=O)NC1CCCNC1` (configuration not stated), the Potency was 1.22 µM (active).

For the compound `CC[C@]1(O)C[C@H]2CN(CCc3c([nH]c4ccccc34)[C@@](C(=O)OC)(c3cc4c(cc3OC)N(C=O)[C@H]3[C@@](O)(C(=O)OC)[C@H](OC(C)=O)[C@]5(CC)C=CCN6CC[C@]43[C@@H]65)C2)C1`, the Potency was 0.193 µM (active).

As for `Nc1ccccc1NC(=O)c1ccc(CNc2nccc(-c3cccnc3)n2)cc1`, the Potency was 2.17 µM (active).

As to `CS(=O)(=O)c1ccc(-c2cnc(N)c(C(=O)Nc3ccccc3)n2)cc1`, the Potency entry is “inactive”.

With `CCN(CC)CCNC(=O)c1c(C)[nH]c(/C=C2\C(=O)Nc3ccc(F)cc32)c1C`, the Potency was 25.1 µM (active).

In the case of `CN[C@@H](C)C(=O)N[C@H]1CN(C(=O)CC(C)C)CC[C@H]2CC[C@@H](C(=O)NC(c3ccccc3)c3ccccc3)N2C1=O`, the Potency entry was “inactive”.

In the case of `CC(Oc1cc(-n2cnc3ccc(CN4CCN(C)CC4)cc32)sc1C(N)=O)c1ccccc1C(F)(F)F` (configuration not stated), the Potency was 1.93 µM (active).

As for `Cc1cnc(Nc2ccc(F)cc2Cl)nc1-c1c[nH]c(C(=O)NC(CO)c2cccc(Cl)c2)c1` (configuration not stated), the Potency result is “inactive”.

Take `CCOc1cc2ncc(C#N)c(Nc3ccc(F)c(Cl)c3)c2cc1NC(=O)/C=C/CN(C)C`: the Potency was 30.6 µM (active).

In the case of `N=C(N)c1ccc(OCCCCCOc2ccc(C(=N)N)cc2)cc1`, the Potency was 3.43 µM (active).

For `CN(C)c1ccc(-c2nc3ncc(Cl)c(N4CCN(CC(=O)Nc5nccs5)CC4)c3[nH]2)cc1`, the Potency result was “inactive”.

With `COc1ccccc1N1CCN(CC(O)COc2cccc3ccccc23)CC1` (configuration not stated), the Potency result is “inactive”.

Turning to `CN1C2CCC1CC(OC(=O)[C@H](CO)c1ccccc1)C2` (some centres not stated), the Potency result was “inactive”.

As to `C#C[C@]1(O)CC[C@H]2[C@@H]3CCC4=CC(=O)CC[C@@H]4[C@H]3CC[C@@]21CC`, the Potency entry is “inactive”.

Consider `CN(NC(=O)CC(=O)NN(C)C(=S)c1ccccc1)C(=S)c1ccccc1`, for which the Potency is 0.109 µM (active).

Turning to `COc1ccc2c(c1)c(CC(=O)O)c(C)n2C(=O)c1ccc(Cl)cc1`, the Potency result was “inactive”.

Take `COc1ccc(OC)c(-c2nnc3ccc(-c4ccc(OC)c(O[C@@H]5CCOC5)c4)nn23)c1`: the Potency is 4.85 µM (active).

As for `CCCCN(CCCC)C(=O)CN1C[C@H](c2ccc3c(c2)OCO3)[C@@H](C(=O)O)[C@@H]1c1ccc(OC)cc1`, the Potency result is “inactive”.

As to `COc1cccc2c1C(=O)c1c(O)c3c(c(O)c1C2=O)C[C@@](O)(C(=O)CO)C[C@@H]3O[C@H]1C[C@H](N)[C@H](O)[C@H](C)O1`, the Potency was 1.09 µM (active).

As to `CCC1C(=O)N(C)c2cnc(Nc3ccc(C(=O)NC4CCN(C)CC4)cc3OC)nc2N1C1CCCC1` (configuration not stated), the Potency was 0.0153 µM (active).
